Common to all, as to test: NCI-60 one-dose screen, 48 h (100 = growth as untreated, 0 = no growth, -100 = all killed)
What all share (conditions): 10 µM unless noted

Experiment [1] has as its system SK-MEL-2 melanoma.
The test system of experiment [2] is EKVX NSCLC.
The subject of experiment [3] is SN12C renal.
Experiment [4] concerns UO-31 renal.
Experiment [5] relates to TK-10 renal.
In experiment [6] the test system is ACHN renal.
The subject of experiment [7] is CAKI-1 renal.
Experiment [8] deals with A498 renal.
Experiment [9] relates to CCRF-CEM leukemia.
Experiment [10] relates to MOLT-4 leukemia.
Experiment [11] deals with SR leukemia.
The test system of experiment [12] is RPMI-8226 leukemia.
Experiment [13] concerns OVCAR-8 ovarian.
Experiment [14] relates to OVCAR-5 ovarian.
Experiment [15] concerns OVCAR-4 ovarian.
Experiment [16] relates to SK-OV-3 ovarian.
The test system of experiment [17] is IGROV1 ovarian.
The subject of experiment [18] is OVCAR-3 ovarian.
In experiment [19] the test system is HS 578T breast.
The subject of experiment [20] is NCI/ADR-RES ovarian.

Compounds without any hit were thinned out: in the full panel of roughly 83,000, 20% have a hit.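 In brief: 96-well plates, 48 h treatment, single concentration, percent growth endpoint.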 Unmarked numbers belong to inactive results. Calls of active or inactive are those of the source. Rule for the calls: active = growth percent below 10; inactive = the rest.

`COC1=CC(c2ccc[nH]2)=N/C1=C\c1[nH]c(C)c(CC(=O)OCc2ccccc2)c1CCC(=O)OCc1ccccc1`: the growth in experiment [1] was -61.3% (active); in [2], 4% (active); in [3], -15.6% (active); in [4], -89.3% (active); in experiment [5], -21.5% (active); in [6], -30.6% (active). Besides, the growth in [7] is -15.9% (active); in experiment [8], -54.1% (active); in experiment [9], -0.154% (active); in experiment [10], -10.6% (active); in experiment [11], -36.2% (active); in [12] it was -50.8% (active). For the same compound, the growth in experiment [13] was -18.9% (active); in [14], -17.1% (active); in [15], 13.6%; in [16], -13.6% (active); in experiment [17], 12.6%; in experiment [18], -86.8% (active). In addition, the values for the growth in experiment [19] and in experiment [20] were -18.9% (active) and -26.4% (active), respectively.

On to `O=C1/C(=C/c2ccc([N+](=O)[O-])cc2)COc2ccc(O)cc21`, for which the growth was 109% in experiment [1]; 92.3% in [2]; 76.8% in [3]; 53.7% in experiment [4]; 92.7% in experiment [5]; 82.7% in experiment [6]. In addition, the growth was 63.6% in experiment [7]; 99.5% in experiment [8]; 3.96% (active) in experiment [9]; 39.3% in [10]; 7.84% (active) in experiment [11]; -16.4% (active) in experiment [12]. The growth is 69.5% in experiment [13]; 99% in experiment [14]; 89.5% in experiment [15]; 113% in experiment [16]; 73.4% in experiment [17]; 82.7% in experiment [18]. The values for the growth in experiment [19] and in experiment [20] were 89.3% and 92.1%, respectively.

Turning to `Cc1c(O)cc(-c2cnc(Nc3ccccc3)s2)c(O)c1C`, the growth in experiment [1] was 99.4%; in [2], 87.9%; in experiment [3], 94%; in [4] it was 86.9%; in [5] it was 134%; in experiment [6], 91.6%. Further, the growth is 86.9% in experiment [7]; 75.1% in experiment [8]; 78.5% in experiment [9]; 62.8% in experiment [10]; 87.4% in experiment [11]; 82.5% in [12]. Besides, the growth was 94% in experiment [13]; 111% in experiment [14]; 84.8% in experiment [15]; 94.5% in [16]; 79.2% in experiment [17]; 102% in experiment [18]. Further, the growth is 87.5% in experiment [19] and 96.5% in [20].

Take `N#Cc1nc(-c2ccc(Cl)cc2)oc1S(=O)(=O)N1CCN(c2ccc(F)cc2)CC1`: the growth in experiment [1] is 87.9%; in experiment [2] it was 111%; in experiment [3] it was 92.2%; in [4], 81.3%; in [5], 100%; in experiment [6], 102%. The growth in experiment [7] is 107%; in experiment [8], 78.6%; in [9], 3.82% (active); in experiment [10], 3.45% (active); in experiment [11] it was 23.9%; in [12], 88.4%. Besides, the growth in experiment [13] is 82.3%; in experiment [14], 108%; in [15], 106%; in experiment [16], 98.3%; in experiment [17] it was 78.8%; in [18], 108%. The growth in [19] is 103%; in experiment [20], 101%.

`COc1ccc(C2=Nc3c(N)nc(N)nc3NC(c3cccc(Nc4ccnc5cc(C(F)(F)F)ccc45)c3)C2)cc1` (stereo not given): the growth is 75.5% in [1]; 72.3% in [2]; 75.7% in experiment [3]; 70% in experiment [4]; 108% in experiment [5]; 96.4% in [6]. Moreover, the growth in experiment [7] was 60.7%; in experiment [8], 84.7%; in [9], 53.9%; in experiment [10], 24.3%; in experiment [11], -3.78% (active); in [12] it was 18.2%. Further, the growth in experiment [13] is 75.6%; in experiment [14], 116%; in experiment [15], 68.9%; in [16] it was 84%; in experiment [17], 72.1%; in experiment [18], 66.4%. The values for the growth in [19] and in [20] were 66.3% and 87.6%, respectively.

Turning to `c1csc(-c2ccc(CNc3c4ccccc4nc4ccccc34)cc2)c1`, the growth was 80.8% in experiment [1]; 59% in experiment [2]; 63.2% in experiment [3]; 27.9% in experiment [4]; 65.1% in experiment [5]; 58.6% in experiment [6]. The growth in experiment [7] was 35.5%; in experiment [8], -2.45% (active); in experiment [9], 2.57% (active); in experiment [10] it was 1.96% (active); in experiment [11], -43.7% (active); in [12], -44.4% (active). The growth was 55.6% in [13]; 67.1% in experiment [14]; 15.3% in experiment [15]; 65% in experiment [16]; 10% in experiment [17]; 9.5% (active) in [18]. In addition, the growth is 60.6% in experiment [19] and 11.2% in [20].

On to `COc1cc2c(cc1OCCCN1CCN(CCCOc3cc4c(cc3OC)C(=O)N3CC(F)(F)C[C@H]3C=N4)CC1)N=C[C@@H]1CC(F)(F)CN1C2=O`, for which the growth in [1] was 90.6%; in experiment [2] it was 197%; in [3], 54.7%; in experiment [4] it was 82.4%; in experiment [5], 115%; in [6] it was 78.3%. The growth was 35% in experiment [7]; 86.1% in experiment [8]; -28.2% (active) in experiment [9]; 26.9% in experiment [10]; 37.5% in experiment [11]; 5.91% (active) in experiment [12]. For the same compound, the growth in experiment [13] is 62.2%; in experiment [14], 41.2%; in [15], 83%; in experiment [16], 84.9%; in [17] it was 60.9%; in [18], 54.6%. Also, the growth is -0.618% (active) in [19] and 111% in [20].

Regarding `COc1ccc(C/C(C)=C(/c2ccc(OCCN(C)C)cc2)c2ccc(OC(=O)NCc3ccccc3)cc2)cc1`, the growth in [1] was 90.5%; in experiment [2], 72.2%; in [3], 74.2%; in experiment [4] it was 46.4%; in [5], 78.5%; in experiment [6], 90.9%. Besides, the growth was 67.1% in experiment [7]; 85.7% in experiment [8]; 47.2% in [9]; 37.3% in experiment [10]; -46% (active) in experiment [11]; 32.9% in [12]. The growth in experiment [13] was 77.4%; in experiment [14], 92%; in experiment [15], 78.4%; in [16], 81.4%; in experiment [17], 85.3%; in [18], 63.9%. Further, the values for the growth in [19] and in experiment [20] were 56.2% and 77.2%, respectively.
